What was measured:
Test in all cases: PBM binding z-score (relative to random genomic background probes); higher = stronger binding; sequences stand for … in GC…GCGATTGACAGCGTAGAATGAAGG
[1] = tested on: PPARg:RXRa DBDmut IVT, anti-RXR (DBD mutation: RXRa K156A/R161A, NR concentration 270 nM, RXRa partner concentration 90 nM)
Summary of the method: (§1)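 Ligand-free nuclear receptor dimers were applied to custom Agilent 4×180K protein-binding microarrays whose double-stranded probes carried direct-repeat seeds, single-nucleotide variants, half-site ablations and random human genomic background sequences in 34-nt variable regions. Incubation lasted 1 h. Binding z-scores were computed against the random background probes from regression-normalized fluorescence.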

[2] = tested on: PPARg:RXRa IVT, anti-PPARg (NR concentration 270 nM, RXRa partner concentration 90 nM)
Summary of the method: as §1

[3] = tested on: PPARg DBDmut:RXRa IVT, anti-PPARg (DBD mutation: PPARg1 K132A/R137A, NR concentration 270 nM, RXRa partner concentration 90 nM)
Summary of the method: as §1

[4] = tested on: PPARg DBDmut IVT, anti-PPARg (DBD mutation: PPARg1 K132A/R137A, NR concentration 270 nM)
Summary of the method: as §1

[5] = tested on: PPARg homodimer (NR concentration 180 nM)
Summary of the method: as §1

[6] = tested on: PXR:RXRa (NR concentration 270 nM, RXRa partner concentration 90 nM)
Summary of the method: as §1

[7] = tested on: PXR homodimer (NR concentration 270 nM)
Summary of the method: as §1

[8] = tested on: RARa:RXR (NR concentration 270 nM, RXRa partner concentration 90 nM)
Summary of the method: as §1

[9] = tested on: RARa homodimer (NR concentration 270 nM)
Summary of the method: as §1

[10] = tested on: RARb:RXRa (NR concentration 270 nM, RXRa partner concentration 90 nM)
Summary of the method: as §1

[11] = tested on: RARb homodimer (NR concentration 270 nM)
Summary of the method: as §1

[12] = tested on: RARg:RXRa (NR concentration 270 nM, RXRa partner concentration 90 nM)
Summary of the method: as §1

[13] = tested on: RARg homodimer (NR concentration 270 nM)
Summary of the method: as §1

[14] = tested on: RXRa DBDmut IVT, anti-RXR (DBD mutation: RXRa K156A/R161A, NR concentration 90 nM)
Summary of the method: as §1

[15] = tested on: RXRa homodimer (NR concentration 180 nM)
Summary of the method: as §1

[16] = tested on: THRa:RXRa (NR concentration 90 nM, RXRa partner concentration 90 nM)
Summary of the method: as §1

[17] = tested on: THRa homodimer (NR concentration 90 nM)
Summary of the method: as §1

[18] = tested on: VDR homodimer (NR concentration 270 nM)
Summary of the method: as §1

Sequence	PBM binding z-score [1]	PBM binding z-score [2]	PBM binding z-score [3]	PBM binding z-score [4]	PBM binding z-score [5]	PBM binding z-score [6]	PBM binding z-score [7]	PBM binding z-score [8]	PBM binding z-score [9]	PBM binding z-score [10]	PBM binding z-score [11]	PBM binding z-score [12]	PBM binding z-score [13]	PBM binding z-score [14]	PBM binding z-score [15]	PBM binding z-score [16]	PBM binding z-score [17]	PBM binding z-score [18]
CCTAGCAGCCCAGGGTCACTCAAGCATTTCGCTT	-0.614	0.169	-1.11	-1.49	1.2	2.56	0.192	3.27	0.00809	2.4	2.69	2.9	2.45	0.289	3.38	2.77	1.13	1.33
ATCTCTAGGTAACAAGTTCAGAGAAAGAGAGGAC	2.92	2.66	0.959	2.27	0.923	1.59	1.6	1.1	1.3	1.53	1.98	1.45	1.32	0.95	1.04	1.49	0.815	2.72
GCTATTAGTTGAAAGGGCAAACGAATGATTCTCG	0.582	1.18	0.0539	0.507	1.19	0.938	0.57	1.52	1.28	2.04	1.86	1.24	1.06	0.931	1.38	0.777	-0.332	0.589
ATCTCTAGGTAACCAAGTTCAGTGACTGCCGAAC	4.09	2.78	0.981	0.674	1.09	2.14	2.22	0.968	1.12	1.14	1.39	0.744	0.871	1.24	0.577	1.46	1.03	2.9
ATATGTAGGATAAGGGTCATTCAGGTTGGTTCGC	4.06	5.32	1.23	0.978	3.23	4.9	2.87	4.72	2.11	3.18	3.69	3.9	3.42	2.09	4.8	3.25	1.38	4.54
TAGCCTAGGTCATGCGGGCCAGAATAGTGTCGGC	1.69	2.9	-0.0114	-0.646	0.886	1.66	-0.503	2.58	-0.8	3.83	2.94	4.18	4.34	0.571	3.18	3.03	0.922	0.435
CGTCCAAGGTCATAGGAGGTAAGTGAAGACAGAT	2.54	3.38	0.738	0.602	2.39	4.29	1.22	3.98	1.57	4.88	3.21	5.58	5.93	3.37	5.29	4.6	2.43	2.6
ATCGAAAGGTCTACGAGGTGAGTATACACCGTTT	-0.371	1.17	0.797	0.317	0.182	0.409	0.194	1.17	0.434	1.81	1.01	1.32	1.56	-0.0758	1.11	2.26	0.606	0.124
CAAACTAGGACACCGGAAGGTCAAAGTCCGCATG	6.39	6.49	2.4	2.63	2.78	3.89	1.68	4.36	1.36	3.59	4.14	4.12	3.83	0.721	3.58	3.71	2.1	2.92
ATCTCTAGGTAAGACTCAGTTCAGTGAGGAACGC	1.94	1.26	0.558	0.604	0.314	0.836	1.56	0.193	0.359	0.376	0.438	0.383	0.447	0.293	0.124	0.714	0.481	1.3
TAGCCTAGGTCATGGGCCAATATACCACGCGAAC	1.34	3.16	0.749	-0.176	1.44	1.86	-0.28	2.92	0.353	3.77	2.95	4.22	4.2	0.955	3.55	3.1	1.43	0.541
ACTATTAGTTGACATAGGGCAACCGATACGACGC	0.444	0.742	1.27	1.22	0.811	0.547	0.504	0.635	0.879	1.19	1.24	0.928	1.29	0.826	0.903	1.25	0.125	0.399
TATGCAGGGTCAAAGGCCAGAGTACGAATGTCGA	1.27	3.92	0.572	0.66	2.29	4.49	-0.344	6.18	-0.114	4.34	3.43	5.45	4.89	2.39	6.81	3.45	0.361	2.66
ACAGACAGGTGATGAAGGTAACTCAGGCTATCAT	0.422	0.692	0.619	0.238	0.146	-0.153	0.282	0.117	0.425	0.236	0.446	0.303	0.521	-0.295	0.205	0.774	0.267	-0.205
AGTAGCAGGCCAAGTTTGGGTCACTCAAACAAAG	0.369	1.17	-1.1	-1.36	0.195	0.663	-0.57	1.64	-0.486	1.72	2.22	2.3	1.7	-0.435	0.67	2.62	1.08	0.19
CGTTCAAGGTCAGAGAGGTCAGTGAATGCCGAGT	3.67	4.41	1.75	1.56	5.16	6.25	12.2	5.57	2.45	5.45	5.35	6.32	7.17	3.83	5.61	4.37	3.21	5.8

From the supplement of paper PMC6555819
